Experimental data published in article PMC4336329 (PLoS ONE, 2015).
Screen size: about 310,000 compounds; about 2,200 (0.71%) showed an effect of 50% or more. The effect is printed as a negative number. The entries come from a sample that favours strong results as a whole.

target: human ether-à-go-go-related gene (hERG) potassium channel (human, UniProt Q12809); assay: primary screen, population patch clamp on CHO cells stably expressing hERG; higher = less effect of the substance
Sequence (Q12809 whole entry, looked up): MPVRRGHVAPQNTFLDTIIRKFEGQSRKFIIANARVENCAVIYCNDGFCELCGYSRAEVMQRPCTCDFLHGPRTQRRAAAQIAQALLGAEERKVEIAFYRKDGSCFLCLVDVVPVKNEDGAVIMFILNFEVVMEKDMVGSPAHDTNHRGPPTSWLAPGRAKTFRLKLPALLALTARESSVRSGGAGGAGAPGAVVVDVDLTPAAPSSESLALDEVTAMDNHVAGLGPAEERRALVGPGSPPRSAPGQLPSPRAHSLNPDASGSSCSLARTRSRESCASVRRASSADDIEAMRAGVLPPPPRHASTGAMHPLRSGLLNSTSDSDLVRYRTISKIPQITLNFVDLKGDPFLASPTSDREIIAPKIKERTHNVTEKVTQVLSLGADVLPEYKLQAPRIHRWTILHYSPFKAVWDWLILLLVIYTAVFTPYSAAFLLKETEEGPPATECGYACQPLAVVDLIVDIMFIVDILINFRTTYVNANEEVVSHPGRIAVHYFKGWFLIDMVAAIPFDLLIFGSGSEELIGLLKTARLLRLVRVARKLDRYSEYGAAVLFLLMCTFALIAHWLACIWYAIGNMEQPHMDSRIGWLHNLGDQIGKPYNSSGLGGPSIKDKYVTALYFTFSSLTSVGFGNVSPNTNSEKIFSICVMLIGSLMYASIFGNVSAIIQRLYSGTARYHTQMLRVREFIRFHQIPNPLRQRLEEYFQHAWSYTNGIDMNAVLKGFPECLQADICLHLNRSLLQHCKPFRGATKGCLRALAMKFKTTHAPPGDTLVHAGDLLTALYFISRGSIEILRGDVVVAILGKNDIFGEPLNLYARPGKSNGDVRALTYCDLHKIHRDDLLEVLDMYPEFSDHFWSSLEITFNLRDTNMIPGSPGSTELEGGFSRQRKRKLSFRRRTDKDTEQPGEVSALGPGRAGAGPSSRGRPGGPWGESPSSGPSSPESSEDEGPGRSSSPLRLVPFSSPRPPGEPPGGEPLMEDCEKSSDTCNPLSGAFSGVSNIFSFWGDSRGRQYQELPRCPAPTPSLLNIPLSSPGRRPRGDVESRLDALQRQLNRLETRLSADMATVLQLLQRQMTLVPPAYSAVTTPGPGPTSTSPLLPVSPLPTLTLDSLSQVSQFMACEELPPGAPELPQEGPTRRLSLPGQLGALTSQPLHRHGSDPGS

Compound	hERG current change (%, negative = inhibition) at 1uM [%]
O=C(CN1CCN(c2ccc(Cl)cc2)CC1)c1ccc2c(c1)OCO2	1.86
O=C(Nc1ccc(SC(F)F)cc1)C12CCC(CC1)C2	5.66
COC(=O)c1cc(Br)c(=O)n(-c2ccc(F)cc2)c1	-70.1
Cl.O=[N+]([O-])c1ccc(CN2CCN(c3ccc4ccccc4n3)CC2)cc1	-1.76
O=C(O)C(=O)O.O=[N+]([O-])c1ccc(OCCN2CCCCCC2)cc1	-74.5
COc1ccc(F)cc1C(=O)C1CCCN(Cc2c[nH]c3ccccc23)C1 (stereo not shown)	-18.6
CCn1c(=N)c(C(=O)NCCCOC)cc2c(=O)n3cccc(C)c3nc21	-47
Cc1cccc2sc(N(CCCN(C)C)C(=O)COc3ccc(Cl)cc3)nc12.Cl	-6.98
O=C(Nc1ccnn1C1CCN(Cc2ccccc2)CC1)C1CCCC1	-15.9
Cn1c(CCN2CCCCC2)nc2cc([N+](=O)[O-])ccc21	-54.8
COc1cc(C(=O)N2CCC(n3cnc4cc(F)ccc43)CC2)cc(OC)c1OC	-9.25
CN(c1cccc(NC(=O)CN(c2cccc(F)c2)S(C)(=O)=O)c1)S(C)(=O)=O	11.3
CCN1CCN(c2nc(Nc3cccc(C)c3)nc(N)c2[N+](=O)[O-])CC1	-36.9
CC(Oc1ccccc1)C(=O)Nc1ccc(S(=O)(=O)N2CCCC2)cc1 (stereo not shown)	16.8
Cc1ccc(CNC(=O)C2CCCC2)cc1	10.4
Cc1ccc(S(=O)(=O)c2cc3c(=O)n4ccccc4nc3n(C3CCCCC3)c2=N)cc1	-0.427
CC1CCCCC1NC(=O)CCNS(=O)(=O)c1ccc(Cl)cc1 (stereo not shown)	7.29
CCCCN1CCC(COC(=O)c2cc(Cl)c(N)c3c2OCCO3)CC1.Cl	-23.9
COc1ccc(S(=O)(=O)NCC(c2cccnc2)N2CCN(Cc3ccccc3)CC2)cc1 (stereo not shown)	-26.7
COc1ccc(N2CCN(CCCNC(=O)CN3CCN(Cc4ccccc4C)C3=O)CC2)cc1	-16.7
CCCNC(=O)C1(CC2CC(c3ccccc3)=NO2)CCN(C(=O)CCCCCBr)CC1 (stereo not shown)	-5.35
Cc1cccc(N(CC(O)CN2CCCC2)S(=O)(=O)c2ccccc2)c1 (stereo not shown)	-35.3
Cc1c(C(=O)OC2CCCCC2)sc2nc[nH]c(=O)c12	16
O=c1ccc(-c2n[nH]c(=S)n2-c2ccc(F)c(Cl)c2)n[nH]1	14.8
Cc1cccn2c(=O)c3cc(C(=O)NCCc4ccccc4)c(=N)n(Cc4ccco4)c3nc12	-35.5
CN(/N=C/c1ccc(Cl)cc1)c1ncc(Cl)cc1C(F)(F)F	14.6
Cc1cc(Cl)c2oc(C(=O)N3CCN(c4ccncc4)CC3)c(C)c2c1	-83.6
CCOC(=O)c1cnc2c(C(=O)OC)cccc2c1NCCN1CCOCC1	-47.1

Compound	hERG current change (%, negative = inhibition) at 1uM [%]
COc1ccc(CCNC2CC(=O)N(CCc3ccc(OC)c(OC)c3)C2=O)cc1 (stereo not shown)	7.42
O=C(/C=C/c1ccc(Cl)cc1)N1CCN(c2ccc([N+](=O)[O-])c(N3CCOCC3)c2)CC1	-11.1
Cc1cccc(C(=O)NC2CC3CCCC(C2)N3S(=O)(=O)c2ccccc2)c1 (stereo not shown)	-63.4
Cn1c(OCc2ccco2)nc2c1c(=O)n(Cc1ccc(Cl)c(Cl)c1)c(=O)n2C	6.62
CCOc1ccc2ncc(C(=O)c3ccc(OC)cc3)c(N3CCN(CC)CC3)c2c1	-66
CN1CCCN(Cc2nc(-c3cccc(C(F)(F)F)c3)no2)CC1	-15.4
Br.CC(C)(C)C(=O)CN1C2=NCCCN2c2ccccc21	-46.9
CCOC(=O)N1CCc2c(sc(NC(=O)CN3CCOCC3)c2C(=O)Nc2ccccc2)C1	-31.9
Cc1cc(C)nc(/N=C(\N)Nc2ccc(SC(F)F)cc2)n1	-52.9
CCOC(=O)c1ccc(CSc2nnc(N)s2)cc1	5.39
COc1ccccc1/C=C/CN1CCCC(CCC(=O)NCc2ccc(F)c(F)c2)C1 (stereo not shown)	-26.2
O=C(CN1CCCC1=O)NCCc1ccccc1	8.88
COc1ccccc1NC(=O)C1CCCN(S(=O)(=O)c2ccc(-n3cnnn3)cc2)C1 (stereo not shown)	-23.5
O=C(NCC(=O)N(c1ccccc1)C(C(=O)NCC1CCCO1)c1ccccc1)c1ccco1 (stereo not shown)	13.9
CC(C)CSc1nc2ccccc2[nH]1	13
CCc1ccc2oc(-c3ccc(OC)cc3)cc(=[NH+]c3cccc(C(=O)O)c3)c2c1.F[B-](F)(F)F	4.56
Cn1nccc1C(=O)NC1CC(C)(C)Cc2c1cnn2-c1ccc(F)cc1 (stereo not shown)	-20
Cc1ccc2[nH]c3c(=O)n(CCN4CCNCC4)cnc3c2c1	18.5
COc1ccc(C)cc1N/C(N)=N/c1nc(C)cc(C)n1	-64.7
O=C(C1CCCN(S(=O)(=O)c2cccc3cccnc23)C1)N1CCN(c2ccc(F)cc2)CC1 (stereo not shown)	-50.1
COCC(=O)N1CCN(c2ccc([N+](=O)[O-])cc2)CC1	-31.5
CCC(=O)Nc1ccc(NC(=O)c2cc3ccccc3o2)cc1	-5.21
CN1C(=O)C(=Cc2ccccc2OS(=O)(=O)c2ccccc2)C(=O)N(C)C1=O	9.02
Cc1ccc(OCC(O)CN2CCN(Cc3ccc4c(c3)OCO4)CC2)cc1C.Cl (stereo not shown)	5.88
CCc1ccc(CN2CCC(n3nccc3NC(=O)c3ccc4c(c3)OCO4)CC2)cc1	-58.4
Cc1cc(=O)[nH]c(N/N=C/c2c[nH]c3ccccc23)n1	9.01
O=C1CCC(C(=O)N2CCC(CO)(Cc3ccc(Cl)cc3)CC2)=NN1	2.9
